For some of these results: Results with a measured potency or affinity are listed apart.

Results on eleven molecules are retold here after ChEMBL document CHEMBL3988442, “University of Dundee, Small-Polar-MMV Screening Library” (2021).

Common to all, as to parameters: scale not given: direction of the effect not stated beside the values
Assay [1] addresses Protein translocase subunit SecA (Escherichia coli (strain K12)) (UniProt P10408). In words: Assay to Identify E. coli SecA ATPase Inhibitors. Type of assay: functional. The note with it: 30 µM.
The target of assay [2] is T1, Ubiquitin-activating enzyme e1, putative (Leishmania donovani (strain BPK282A1)) (UniProt E9BSI1).
T1 sequence (whole entry): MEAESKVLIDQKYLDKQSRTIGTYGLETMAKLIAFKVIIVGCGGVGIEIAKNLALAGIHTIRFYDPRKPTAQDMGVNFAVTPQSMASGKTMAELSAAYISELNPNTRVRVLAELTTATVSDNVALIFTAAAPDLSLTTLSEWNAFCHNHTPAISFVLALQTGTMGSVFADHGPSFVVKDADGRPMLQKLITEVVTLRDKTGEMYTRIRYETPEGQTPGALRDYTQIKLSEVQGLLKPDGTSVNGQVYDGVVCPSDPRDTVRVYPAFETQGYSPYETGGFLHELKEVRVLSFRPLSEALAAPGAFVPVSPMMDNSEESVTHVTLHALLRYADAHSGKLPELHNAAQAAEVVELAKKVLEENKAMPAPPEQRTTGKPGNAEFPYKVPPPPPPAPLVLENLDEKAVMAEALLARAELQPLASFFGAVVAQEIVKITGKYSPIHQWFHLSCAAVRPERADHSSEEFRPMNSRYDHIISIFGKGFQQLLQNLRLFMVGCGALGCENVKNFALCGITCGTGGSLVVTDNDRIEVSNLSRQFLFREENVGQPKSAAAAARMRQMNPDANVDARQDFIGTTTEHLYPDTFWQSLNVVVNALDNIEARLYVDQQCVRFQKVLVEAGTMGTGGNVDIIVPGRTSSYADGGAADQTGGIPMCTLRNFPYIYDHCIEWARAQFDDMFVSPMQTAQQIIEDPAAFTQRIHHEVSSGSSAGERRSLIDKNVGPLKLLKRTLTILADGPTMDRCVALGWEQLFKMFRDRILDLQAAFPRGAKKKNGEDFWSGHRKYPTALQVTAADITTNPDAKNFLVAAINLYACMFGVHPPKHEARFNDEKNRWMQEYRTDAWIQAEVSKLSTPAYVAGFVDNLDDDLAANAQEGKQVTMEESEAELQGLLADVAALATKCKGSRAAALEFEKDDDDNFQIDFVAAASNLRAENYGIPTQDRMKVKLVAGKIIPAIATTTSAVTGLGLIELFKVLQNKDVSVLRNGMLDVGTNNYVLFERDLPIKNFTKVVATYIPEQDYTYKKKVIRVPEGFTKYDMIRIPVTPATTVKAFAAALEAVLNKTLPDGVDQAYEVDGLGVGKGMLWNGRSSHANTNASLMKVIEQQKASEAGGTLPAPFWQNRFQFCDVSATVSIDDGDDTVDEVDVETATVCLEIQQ
Kind of assay: Leishmania donovani Ubiquitin Activating Enzyme (LdE1). Type of assay: functional. As to conditions: 30 µM.

The target of assay [3] is AMP-activated protein kinase, AMPK (Homo sapiens) (UniProt P54646+O43741+P54619+Q9UGJ0+Q9Y478+Q13131+Q9UGI9). Kind of assay: AMP-dependent Kinase enzyme assay. An in vitro enzyme assay that detects ADP turnover that is directly proportional to AMPK activity. This uses naive AMPK that is activated during the assay with MK-8722. Type of assay: functional. As to conditions: 30 µM.

Assay [4] deals with Sialic acid-binding Ig-like lectin 9 (Homo sapiens) (UniProt Q9Y336). In words: Hs-Siglec9 ALPHAscreen SOP 20170721. The note with it: 10 µM.
Sequence of Sialic acid-binding Ig-like lectin 9 (Homo sapiens) (Q9Y336 whole entry): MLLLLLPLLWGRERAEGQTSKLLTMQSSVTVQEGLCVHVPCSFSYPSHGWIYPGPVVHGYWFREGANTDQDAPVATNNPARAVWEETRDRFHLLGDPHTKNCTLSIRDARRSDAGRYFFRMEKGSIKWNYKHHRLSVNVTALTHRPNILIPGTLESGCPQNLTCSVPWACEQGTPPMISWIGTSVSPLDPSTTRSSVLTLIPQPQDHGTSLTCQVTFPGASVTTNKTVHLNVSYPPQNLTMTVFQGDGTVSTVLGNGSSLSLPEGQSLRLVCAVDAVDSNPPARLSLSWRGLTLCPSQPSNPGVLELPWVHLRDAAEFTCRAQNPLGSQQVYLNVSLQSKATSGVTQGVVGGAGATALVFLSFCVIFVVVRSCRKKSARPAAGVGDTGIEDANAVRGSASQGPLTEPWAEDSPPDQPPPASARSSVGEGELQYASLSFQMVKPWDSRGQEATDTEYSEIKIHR
In the next assay the test system is Trypanosoma cruzi. In words: Trypanosoma cruzi phosphomannomutase and mannose-1-phosphate guanylyltransferase assay. Type of assay: functional. As to conditions: 10 µM.
The target in assay [5] is T2, Arginase-2, mitochondrial (Homo sapiens) (UniProt P78540).
T2 sequence (whole entry): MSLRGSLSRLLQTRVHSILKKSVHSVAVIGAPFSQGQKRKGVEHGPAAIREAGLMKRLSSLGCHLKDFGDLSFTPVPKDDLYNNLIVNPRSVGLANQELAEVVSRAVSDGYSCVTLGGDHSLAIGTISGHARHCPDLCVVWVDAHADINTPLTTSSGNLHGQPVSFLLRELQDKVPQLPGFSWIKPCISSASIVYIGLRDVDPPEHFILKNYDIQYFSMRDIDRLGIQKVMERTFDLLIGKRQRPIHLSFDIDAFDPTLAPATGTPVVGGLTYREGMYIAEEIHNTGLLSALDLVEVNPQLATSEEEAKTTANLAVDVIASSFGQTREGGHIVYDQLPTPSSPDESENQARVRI
Kind of assay: in vitro enzyme assay to detect the production of urea directly proportional to the activity of Arginase II. Note: in the data most compounds retested in dose-response had high values. Format: functional. The note with it: 33.3 µM.

Assay [6] has as its target T3, Proteasome subunit beta (Trypanosoma cruzi) (UniProt O96673).
T3 sequence (whole entry): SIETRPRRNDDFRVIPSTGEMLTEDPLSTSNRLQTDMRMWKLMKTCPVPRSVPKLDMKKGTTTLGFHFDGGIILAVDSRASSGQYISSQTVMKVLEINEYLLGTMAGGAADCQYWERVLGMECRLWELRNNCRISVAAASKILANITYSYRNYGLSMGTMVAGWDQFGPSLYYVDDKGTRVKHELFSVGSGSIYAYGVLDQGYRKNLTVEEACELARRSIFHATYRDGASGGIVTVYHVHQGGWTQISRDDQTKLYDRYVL
Kind of assay: Trypanosoma cruzi proteasome chymotrypsin-like activity (TcProtChymo) assay. Note: in the data most compounds retested in dose-response had high values. Format: functional. As to conditions: 9.37 µM.

For another assay, the species on record is Homo sapiens. Kind of assay: To identify inhibition of the IFN signalling (Jak-Stat) pathway via expression of an eGFP reporter gene under the control of an IFN-stimulated response element (ISRE) containing MxA promoter. Format: functional. As to conditions: 30 µM. For orientation: Reporter assays use an easily measured gene product as a stand-in for the process of interest.

In assay [7] the target is T4, Tyrosyl-tRNA synthetase, putative (Trypanosoma cruzi (strain CL Brener)) (UniProt Q4DSP6).
T4 sequence (whole entry): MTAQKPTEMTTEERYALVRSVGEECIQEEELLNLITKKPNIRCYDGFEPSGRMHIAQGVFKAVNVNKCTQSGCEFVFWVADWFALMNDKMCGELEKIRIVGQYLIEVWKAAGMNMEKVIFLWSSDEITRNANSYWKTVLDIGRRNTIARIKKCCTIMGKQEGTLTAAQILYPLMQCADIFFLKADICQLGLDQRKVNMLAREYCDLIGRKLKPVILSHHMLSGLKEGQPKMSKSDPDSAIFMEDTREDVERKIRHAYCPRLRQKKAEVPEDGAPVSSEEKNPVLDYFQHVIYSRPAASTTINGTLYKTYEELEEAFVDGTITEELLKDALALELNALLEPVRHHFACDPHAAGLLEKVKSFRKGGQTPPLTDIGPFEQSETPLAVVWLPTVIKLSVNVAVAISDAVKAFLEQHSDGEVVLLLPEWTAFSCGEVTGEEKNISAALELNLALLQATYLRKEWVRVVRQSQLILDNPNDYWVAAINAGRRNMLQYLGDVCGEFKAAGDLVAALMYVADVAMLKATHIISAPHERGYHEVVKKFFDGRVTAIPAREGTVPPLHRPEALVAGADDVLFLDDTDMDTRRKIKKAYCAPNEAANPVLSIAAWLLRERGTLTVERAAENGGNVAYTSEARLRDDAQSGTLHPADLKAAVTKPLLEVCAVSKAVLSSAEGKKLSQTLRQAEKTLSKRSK
Kind of assay: Trypanosoma cruzi tyrosyl tRNA synthetase (TcYRS) _High Tyrosine SOP. Note: in the data most compounds retested in dose-response had high values. The note with it: 30 µM. Type of assay: functional.

Assay [8] deals with T4, Tyrosyl-tRNA synthetase, putative (Trypanosoma cruzi (strain CL Brener)). Kind of assay: Trypanosoma cruzi tyrosyl tRNA synthetase (TcYRS) SOP. Type of assay: functional. As to conditions: 30 µM.
In assay [9] the target is Chromo domain-containing protein 1 (Saccharomyces cerevisiae (strain ATCC 204508 / S288c) (Baker's yeast)) (UniProt P32657). In words: ScCHD-1 Enzyme Inhibition Assay. Note: in the data most compounds retested in dose-response had high values. Format: functional. The note with it: 30 µM.
Sequence of Chromo domain-containing protein 1 (Saccharomyces cerevisiae (strain ATCC 204508 / S288c) (Baker's yeast)) (P32657 whole entry, the tested form may be a part): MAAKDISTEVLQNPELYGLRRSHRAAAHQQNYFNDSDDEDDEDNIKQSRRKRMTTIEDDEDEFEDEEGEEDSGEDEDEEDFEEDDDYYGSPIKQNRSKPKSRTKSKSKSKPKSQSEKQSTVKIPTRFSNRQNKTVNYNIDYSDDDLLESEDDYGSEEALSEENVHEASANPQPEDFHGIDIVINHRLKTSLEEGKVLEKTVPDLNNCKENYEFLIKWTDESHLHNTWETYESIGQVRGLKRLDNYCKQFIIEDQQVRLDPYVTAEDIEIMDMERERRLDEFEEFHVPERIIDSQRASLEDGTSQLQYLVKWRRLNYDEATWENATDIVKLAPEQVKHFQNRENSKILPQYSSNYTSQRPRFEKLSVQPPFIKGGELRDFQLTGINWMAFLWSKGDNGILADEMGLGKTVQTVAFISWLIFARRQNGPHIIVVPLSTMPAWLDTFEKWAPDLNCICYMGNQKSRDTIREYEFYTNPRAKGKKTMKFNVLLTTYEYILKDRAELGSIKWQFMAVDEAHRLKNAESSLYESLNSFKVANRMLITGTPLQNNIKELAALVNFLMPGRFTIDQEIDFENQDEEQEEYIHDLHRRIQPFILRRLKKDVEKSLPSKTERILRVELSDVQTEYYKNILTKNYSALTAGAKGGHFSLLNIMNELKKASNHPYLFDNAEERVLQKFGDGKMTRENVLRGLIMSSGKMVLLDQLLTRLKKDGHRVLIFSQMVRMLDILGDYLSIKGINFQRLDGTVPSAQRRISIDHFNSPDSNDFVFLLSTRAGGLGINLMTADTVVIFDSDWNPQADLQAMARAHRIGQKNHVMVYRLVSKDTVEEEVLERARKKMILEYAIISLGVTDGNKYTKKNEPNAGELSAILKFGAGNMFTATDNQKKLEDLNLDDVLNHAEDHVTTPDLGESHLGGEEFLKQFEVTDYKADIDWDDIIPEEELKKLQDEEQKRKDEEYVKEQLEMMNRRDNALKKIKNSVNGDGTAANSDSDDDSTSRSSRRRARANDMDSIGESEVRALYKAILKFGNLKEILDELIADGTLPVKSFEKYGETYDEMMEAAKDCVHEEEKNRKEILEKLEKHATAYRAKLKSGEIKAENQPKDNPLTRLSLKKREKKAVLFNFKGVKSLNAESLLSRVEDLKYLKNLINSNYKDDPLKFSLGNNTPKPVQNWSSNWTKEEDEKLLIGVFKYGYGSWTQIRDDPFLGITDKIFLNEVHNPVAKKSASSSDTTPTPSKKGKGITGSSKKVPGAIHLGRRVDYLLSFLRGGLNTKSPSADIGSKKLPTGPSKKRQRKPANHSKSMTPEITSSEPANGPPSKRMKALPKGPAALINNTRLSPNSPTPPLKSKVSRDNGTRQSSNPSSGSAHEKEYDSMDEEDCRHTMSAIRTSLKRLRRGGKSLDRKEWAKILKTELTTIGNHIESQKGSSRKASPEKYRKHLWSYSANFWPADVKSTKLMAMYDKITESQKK

Sequence of Protein translocase subunit SecA (Escherichia coli (strain K12)) (P10408 whole entry): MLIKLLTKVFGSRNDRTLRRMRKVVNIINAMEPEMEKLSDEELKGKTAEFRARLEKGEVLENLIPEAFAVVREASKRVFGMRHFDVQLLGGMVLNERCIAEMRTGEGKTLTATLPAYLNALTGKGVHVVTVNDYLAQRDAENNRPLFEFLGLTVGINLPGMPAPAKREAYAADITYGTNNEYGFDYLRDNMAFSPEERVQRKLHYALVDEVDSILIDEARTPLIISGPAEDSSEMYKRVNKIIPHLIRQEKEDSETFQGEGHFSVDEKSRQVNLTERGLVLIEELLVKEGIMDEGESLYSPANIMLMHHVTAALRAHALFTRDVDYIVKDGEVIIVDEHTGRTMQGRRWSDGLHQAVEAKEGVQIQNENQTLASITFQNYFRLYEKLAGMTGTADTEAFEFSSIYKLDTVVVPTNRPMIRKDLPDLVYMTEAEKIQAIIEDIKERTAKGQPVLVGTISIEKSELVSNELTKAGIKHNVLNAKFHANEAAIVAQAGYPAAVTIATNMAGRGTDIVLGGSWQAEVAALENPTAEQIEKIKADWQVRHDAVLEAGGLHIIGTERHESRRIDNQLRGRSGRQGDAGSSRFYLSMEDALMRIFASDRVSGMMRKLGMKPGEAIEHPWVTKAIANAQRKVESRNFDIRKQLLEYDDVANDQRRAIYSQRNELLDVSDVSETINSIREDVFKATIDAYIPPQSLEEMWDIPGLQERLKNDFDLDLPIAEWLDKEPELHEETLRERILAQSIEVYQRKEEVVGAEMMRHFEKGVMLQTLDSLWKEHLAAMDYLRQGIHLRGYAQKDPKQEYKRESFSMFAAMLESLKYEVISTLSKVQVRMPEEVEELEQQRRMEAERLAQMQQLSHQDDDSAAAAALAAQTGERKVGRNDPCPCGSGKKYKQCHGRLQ

On to `CC(NC(=O)C1=NN(C)C(=O)CC1)c1ccc(F)cc1F` (stereo unspecified), for which the Percent Effect in assay [1] was -1.15%; in [2] it was 16.4%; in [3], 16.9%; in [4], 10.9%; with Trypanosoma cruzi, 4.11%; in [5], -4.09%. Besides, the Percent Effect was 20.4% in assay [6]; 14.5% in the assay filed under Homo sapiens; 5.38% in assay [7]; 15% in assay [8]; -6.12% in assay [9].

Turning to `CCOCCn1c(=O)[nH]c2cc(C(=O)N(C)Cc3nc(C)cs3)ccc21`, the Percent Effect was -0.0499% in assay [1]; 8.11% in assay [2]; -5.57% in [3]; 8.59% in assay [4]; -2.9% with Trypanosoma cruzi; 0.476% in [5]. Moreover, the Percent Effect in assay [6] is 21%; in the assay listed under Homo sapiens it was 1.41%; in assay [7] it was 5.82%; in assay [8] it was 17.1%; in [9] it was -3.61%.

As to `Cn1ccnc1CN1CCC2(CC1)CC(Oc1cccnc1)C2`, the Percent Effect is -2.04% in assay [1]; 8% in assay [2]; 4.85% in assay [3]; 10.2% in assay [4]; -1.35% with Trypanosoma cruzi; -23.8% in assay [5]. Besides, the Percent Effect in assay [6] is 1.88%; in the assay listed under Homo sapiens, 6.63%; in [7], 10.4%; in assay [8] it was 22.5%; in assay [9] it was -6.08%.

With `Cc1ccc(C2COCCN2C(=O)c2ccc(CN(C)C)cc2)o1` (stereo unspecified), the Percent Effect in assay [1] is -0.657%; in assay [2], -5.33%; in assay [3] it was -1.26%; in assay [4] it was 2.6%; in the assay on Trypanosoma cruzi, -1.85%; in [5], 2.08%. In addition, the Percent Effect in [6] is 4.01%; in the assay filed under Homo sapiens, 0.868%; in assay [7], 1.64%; in assay [8], 1.24%; in assay [9] it was -0.0158%.

As to `COc1ccc(C(O)CNc2c(C#N)c(=O)n(C)c(=O)n2C)cc1` (stereo unspecified), the Percent Effect is 0.0916% in assay [1]; 12.7% in assay [2]; 4.15% in [3]; -13.6% in assay [4]; -6.33% in the assay on Trypanosoma cruzi; 5.32% in [5]. In addition, the Percent Effect in [6] was 2.87%; in the assay filed under Homo sapiens it was 9.61%; in [7], 5.42%; in assay [8] it was 11.4%; in assay [9], -5.56%.

As to `CN(C)S(=O)(=O)N1C[C@H](Oc2cccnc2)[C@H]2OCCC[C@H]21`, the Percent Effect in assay [1] was -5.31%; in [2], 5.2%; in [3], 74%; in assay [4], -1.91%; in the assay on Trypanosoma cruzi, -0.69%; in [5], -4.52%. Further, the Percent Effect in assay [6] is 3.65%; in the assay listed under Homo sapiens, 10.9%; in [7] it was 0%; in assay [8], -1.28%; in [9], -8.75%.

In the case of `Cc1nc(CN2CCCC(N(C)Cc3c(C)noc3C)C2)no1` (stereo unspecified), the Percent Effect in [1] is -2.99%; in assay [2] it was -15.6%; in [3], -0.475%; in assay [4], -1.55%; in the assay with Trypanosoma cruzi it was 9.7%; in assay [5], -0.21%. Besides, the Percent Effect in assay [6] is 16.6%; in the assay listed under Homo sapiens, 6.79%; in assay [7], 1.91%; in [8], 9.41%; in [9], -22.6%.

For the molecule `Cc1ccc(-c2nc(CN3CCOC(c4ccccc4)C3)cs2)o1` (stereo unspecified), the Percent Effect in assay [1] is 0.984%; in assay [2], -24.3%; in [3] it was -0.197%; in [4], 6.73%; with Trypanosoma cruzi, 2.7%; in [5] it was 3.81%. Moreover, the Percent Effect in [6] was 12.6%; in the assay listed under Homo sapiens, -17.4%; in assay [7], 3.7%; in assay [8], 0%; in [9], 17.1%.

Regarding `O=C(C1=CCCC1)N1C[C@H](Oc2cccnc2)[C@H]2OCCC[C@H]21`, the Percent Effect in assay [1] is 1.45%; in assay [2], 5.41%; in [3], 3.36%; in assay [4], -3.91%; in the assay on Trypanosoma cruzi it was -0.977%; in assay [5], -2.08%. The Percent Effect was 3.47% in assay [6]; 7.05% in the assay listed under Homo sapiens; 92.1% in assay [7]; 3.66% in assay [8]; -17.8% in assay [9].

`CCCOc1ccc(CNC(=O)N2CCC(C(N)=O)C2)cc1` (stereo unspecified): the Percent Effect was -0.765% in assay [1]; 22.8% in [2]; -8.41% in [3]; -9.27% in assay [4]; -2.36% in the assay with Trypanosoma cruzi; 2.28% in assay [5]. The Percent Effect in assay [6] is 5.82%; in the assay listed under Homo sapiens, -21.1%; in [7], 4.43%; in assay [8] it was 13.9%; in assay [9], -2.35%.

As to `C[S+]([O-])c1nncn1CC(=O)c1cccc(Cl)c1` (stereo unspecified), the Percent Effect in [1] is -7.89%; in [2], 16.2%; in assay [3], -4.48%; in assay [4], 23.3%; in the assay with Trypanosoma cruzi, 6.16%; in assay [5], 3.72%. Moreover, the Percent Effect in assay [6] is 10.4%; in the assay listed under Homo sapiens, -1.98%; in [7], 5.38%; in [8], 8.64%; in [9], -6.7%.
